Data taken from the supplement of paper PMC12350171.
Structures can show the parent of a compound that is named as a salt. Unmarked numbers belong to inactive results.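 How the source made its calls: active = normalised median growth AUC below 0.1 of DMSO control; inactive = AUC 0.1 or higher.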

Test system: S. enterica typhimurium tolC KO
Assay: growth AUC normalised to DMSO control (median) (fraction of control); higher = less growth inhibition, active = hit call of the paper
Settings: 20 µM
Method in brief: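 Each strain went through two overnight passages under anaerobic conditions before growth in mGAM in 96-well plates, starting at OD578 0.01, with each compound from the approved-drug library at 20 μM and 1% DMSO. Inside an anaerobic incubator, OD578 was recorded every hour for 24 h. Growth curves were cut off at entry into stationary phase, and the area under the curve was calculated by the trapezoidal rule and normalised to vehicle wells on the same plate. Reported values are medians of three biological replicates.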
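Further: active when median AUC fell below 0.1.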

SMILES | growth AUC normalised to DMSO control
CC(C)[C@H](N)C(=O)OCC(CO)OCn1cnc2c(=O)nc(N)[nH]c21 (stereo not given in full) [Valganciclovir hydrochloride] | 1
O=C1[C@H]2CCCC[C@H]2C(=O)N1CCCCN1CCN(c2nsc3ccccc23)CC1 [Perospirone hydrochloride] | 0.98
O=[N+]([O-])c1ccc(O)c2ncccc12 [Nitroxoline] | 0.169
CCCCCCCCCCCCCCCCCCCCCC(=O)Nc1ccn([C@@H]2O[C@H](CO)[C@@H](O)[C@@H]2O)c(=O)n1 [Enocitabine] | 1
CN(C)CCc1c[nH]c2ccc(Cn3cncn3)cc12 [Rizatriptan benzoate] | 0.994
Cn1cc(C(=O)[C@@H]2CCc3[nH]cnc3C2)c2ccccc21 [Ramosetron hydrochloride] | 0.975
CC(=O)OCC(=O)[C@@]1(O)CC[C@H]2[C@@H]3CCC4=CC(=O)C=C[C@]4(C)[C@@]3(F)[C@@H](O)C[C@@]21C [Isoflupredone acetate] | 0.98
O=C(Cn1c(=O)sc2ccc(Cl)cc21)N1CCN(CCO)CC1 [Tiaramide Hydrochloride] | 0.995
C/C(O)=C(\C#N)C(=O)Nc1ccc(C(F)(F)F)cc1 [Teriflunomide] | 0.88
O=C(O)C1CSCN1 (stereo not given) [Timonacic] | 0.998
CC[N+]1(CC)CCC(=C(c2ccccc2)c2ccccc2)C1C (stereo not given) [Prifinium Bromide] | 0.935
CCCCC(=O)N(Cc1ccc(-c2ccccc2-c2nnn[nH]2)cc1)[C@H](C(=O)O)C(C)C [Valsartan] | 1.02
NS(=O)(=O)c1cc(C(=O)NN2C[C@@H]3[C@H]4CC[C@H](C4)[C@@H]3C2)ccc1Cl [Tripamide] | 0.975
CC(=O)Nc1ccc(OC(=O)c2ccccc2O)cc1 [Acetaminosalol] | 0.937
Cc1nc(=O)c2cc(CN(C)c3ccc(C(=O)N[C@@H](CCC(=O)O)C(=O)O)s3)ccc2[nH]1 [Raltitrexed] | 0.991
Oc1cc(O)c2c(c1)O[C@H](c1ccc(O)c(O)c1)[C@@H](O)C2 [Cianidanol] | 0.994
C[C@@H](CN1CC(=O)NC(=O)C1)N1CC(=O)NC(=O)C1 [Dexrazoxane hydrochloride] | 0.989
CN1CCC[C@@H]1Cc1c[nH]c2ccc(CCS(=O)(=O)c3ccccc3)cc12 [Eletriptan] | 0.958
CC(C)COC(=O)OCN1C(=O)CN(CCN2CC(=O)N(COC(=O)OCC(C)C)C(=O)C2)CC1=O [Sobuzoxane] | 1
OCCN1CCN(CC/C=C2/c3ccccc3Sc3ccc(C(F)(F)F)cc32)CC1 [Flupentixol dihydrochloride cis-(Z)] | 0.828
CC(C)OC(=O)C(C(=O)OC(C)C)=C1SC=CS1 [Malotilate] | 0.899
CC(/C=C1\SC(=S)N(CC(=O)O)C1=O)=C\c1ccccc1 [Epalrestat] | 0.921
O=C(NC1CCN(CCCCC2(C(=O)NCC(F)(F)F)c3ccccc3-c3ccccc32)CC1)c1ccccc1-c1ccc(C(F)(F)F)cc1 [Lomitapide] | 1
CCCSc1nc(N[C@@H]2C[C@H]2c2ccc(F)c(F)c2)c2nnn([C@@H]3C[C@H](OCCO)[C@@H](O)[C@H]3O)c2n1 [Ticagrelor] | 0.899
O=C1c2c(O)ccc(O)c2C(=O)c2c(NCCNCCO)ccc(NCCNCCO)c21 [Mitoxantrone dihydrochloride] | 0.999
CCOCC(O)COc1ccc(NC(=O)CC[S+](C)C)cc1 (stereo not given) [Suplatast Tosylate] | 1
CN(C)CCCN1c2ccccc2[S+]([O-])c2ccc(Cl)cc21 (stereo not given) [Chlorpromazine Sulfoxide] | 1.01
NC(=O)Cc1cccc(C(=O)c2ccccc2)c1N [Nepafenac] | 1.02
CC(C)(CO)[C@@H](O)C(=O)NCCC(=O)NCCSSCCNC(=O)CCNC(=O)[C@H](O)C(C)(C)CO [D-Pantethine] | 1
CC(C)OC(=O)CCC/C=C\C[C@@H]1[C@@H](CC[C@@H](O)CCc2ccccc2)[C@H](O)C[C@@H]1O [Latanoprost] | 0.896
